The record followed here is ChEMBL document CHEMBL3433997, “St. Jude Leishmania screening dataset” (2016).

Holding throughout (assay type): functional
The target of experiment [1] is Solute carrier family 2, facilitated glucose transporter member 1 (Homo sapiens) (UniProt P11166). Kind of experiment: ST_JUDE_LEISH: Cytotoxicity at 2uM final concentration against transgenic Leishmania Mexicana promastigotes LmGLUT1 that are glucose transport deficient and complemented with the human glucose transporter GLUT1. Activity is measured by DNA content using SYBR green in vitro.

Experiment [2] addresses Hexose transporter 1 (Plasmodium falciparum) (UniProt O97467). Kind of experiment: ST_JUDE_LEISH: Cytotoxicity at 2uM final concentration against transgenic Leishmania Mexicana promastigotes LmPfHT that are glucose transport deficient and complemented with the Plasmodium falciparum hexose transporter. Activity is measured by DNA content using SYBR green in vitro.
Experiment [3] concerns the target Glucose transporter (Leishmania mexicana) (UniProt O61059). The experiment in a line: ST_JUDE_LEISH: Cytotoxicity at 2uM final concentration against transgenic Leishmania Mexicana promastigotes LmGT2 that are glucose transport deficient and complemented with the L. Mexicana glucose transporter 2. Activity is measured by DNA content using SYBR green in vitro.

Sequence of Solute carrier family 2, facilitated glucose transporter member 1 (Homo sapiens) (P11166 whole entry): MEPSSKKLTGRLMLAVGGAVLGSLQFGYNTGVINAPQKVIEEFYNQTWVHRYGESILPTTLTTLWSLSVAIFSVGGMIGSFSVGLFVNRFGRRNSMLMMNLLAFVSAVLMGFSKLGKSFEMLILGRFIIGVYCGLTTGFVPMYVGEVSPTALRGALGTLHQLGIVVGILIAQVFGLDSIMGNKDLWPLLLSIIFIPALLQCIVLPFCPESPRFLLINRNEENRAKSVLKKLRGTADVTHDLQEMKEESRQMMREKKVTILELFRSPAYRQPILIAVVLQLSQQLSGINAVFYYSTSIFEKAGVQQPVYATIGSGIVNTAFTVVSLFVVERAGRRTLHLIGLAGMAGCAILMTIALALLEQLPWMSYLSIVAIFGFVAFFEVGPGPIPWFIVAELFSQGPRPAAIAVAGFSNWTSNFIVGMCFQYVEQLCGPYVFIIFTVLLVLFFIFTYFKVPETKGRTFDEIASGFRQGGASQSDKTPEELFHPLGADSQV

By inhibition is commonly meant the relative decrease from the control value, in per cent. With `CC1CCCCN1S(=O)(=O)c1ccc(NC(=O)c2cc(-c3ccccc3O)n[nH]2)cc1` (centres undefined), the inhibition in experiment [1] is 1.2%; in experiment [2] it was 1.81%; in experiment [3], -1.06%.
`Cn1c(=N)n(CC(=O)OCc2ccc(OCc3ccccc3)cc2)c2ccccc21`: the results for the inhibition in experiment [1], in experiment [2] and in experiment [3] were 2.99%, 2.29% and 1.49%, respectively.
The like results for `CC(C)c1ccc(CN2CCC(CNC(=O)c3cc(-c4cccc(C(F)(F)F)c4)cs3)C2)cc1` (centres undefined) were, in that order, 1.18%, 1.74% and 3.79%.
Take `CCCC1N=C(N)N=C(N)N1c1ccccc1` (centres undefined): the inhibition is 2.1% in experiment [1], -1.28% in experiment [2] and 0.53% in experiment [3].
Turning to `Cc1ccc2c(=O)n(C)c(=O)n(C)c2n1`, the values for the inhibition in experiment [1], in experiment [2] and in experiment [3] were 6.05%, 2.94% and 1.62%, respectively.
Regarding `Cc1cc(OCc2ccncc2)cc2c1C(=O)CC(C)(C)O2`, the inhibition is -0.52% in experiment [1], 2.18% in experiment [2] and 0.39% in experiment [3].
Turning to `CCCc1c(C(=O)Nc2ccc3c(c2)CCN(C2CCC2)CC3)cnn1-c1ccc(Cl)cc1`, the results for the inhibition in experiment [1], in experiment [2] and in experiment [3] were 5.65%, 4.4% and 2.6%, respectively.
For `Cc1nnsc1C(=O)Nc1ccc(-c2cccc(-c3nc4cc(C(F)(F)F)ccc4[nH]3)c2)cc1` the same measures were 0.51%, 0.86% and 4.55%.
As to `CN1CCN(c2cc(NC(=O)c3ccc(-c4ccc(Cl)cc4)cc3)ccc2Cl)CC1`, the results for the inhibition in experiment [1], in experiment [2] and in experiment [3] were -0.77%, -0.81% and -1.86%, respectively.
For the molecule `COc1ccc(-n2nc(C)cc2C(=O)NCc2ccc(-c3c(C)noc3C)cc2)cc1`, the inhibition is 2.56% in experiment [1], 2.4% in experiment [2] and -0.58% in experiment [3].
As to `NC1CCN(c2nc(NCCc3ccc(O)cc3)nc(NCc3ccccc3-c3ccc(C(F)(F)F)cc3)n2)CC1`, the inhibition turned out to be 4.18% in experiment [1], 3.01% in experiment [2] and 2.19% in experiment [3].
With `CC(CN(C)C)C(=O)Nc1cccc(-c2ccc(-c3nc4cc(F)ccc4[nH]3)cc2)c1` (centres undefined), the inhibition in experiment [1] was -1.76%; in experiment [2] it was -3.5%; in experiment [3], -0.1%.
For `Cc1cccnc1CNc1nccc2c(C)c(C)[nH]c12` the same measures were 2.2%, 2.33% and -0.37%.
